Experimental data published in PubChem BioAssay (Tox21).
Inconclusive results are not listed. A call without a number means that no potency is given here. Activity calls are given as the source filed them. Unless noted, calls follow the shape of the dose curve; as a rule, active = well fitted curve in the direction sought with a large enough effect in the repeat runs; inconclusive = weak or mixed curves; inactive = no such curve, though single readings can be large; an effect the other way counts as inactive or inconclusive.

How the values were obtained:
[1] = target: Estrogen receptor beta (Homo sapiens) (UniProt Q92731); test: qHTS assay to identify small molecule antagonists of the estrogen receptor beta (ER-beta) signaling pathway (AID 1259378; active = well fitted inhibition curve with a large enough effect in the signal ratio in the repeat runs, not every such curve was filed as active; the % refers to the signal ratio; also: potency is read from the fitted curve at half-maximal effect)
Sequence of Estrogen receptor beta (Homo sapiens) (Q92731 whole entry, looked up): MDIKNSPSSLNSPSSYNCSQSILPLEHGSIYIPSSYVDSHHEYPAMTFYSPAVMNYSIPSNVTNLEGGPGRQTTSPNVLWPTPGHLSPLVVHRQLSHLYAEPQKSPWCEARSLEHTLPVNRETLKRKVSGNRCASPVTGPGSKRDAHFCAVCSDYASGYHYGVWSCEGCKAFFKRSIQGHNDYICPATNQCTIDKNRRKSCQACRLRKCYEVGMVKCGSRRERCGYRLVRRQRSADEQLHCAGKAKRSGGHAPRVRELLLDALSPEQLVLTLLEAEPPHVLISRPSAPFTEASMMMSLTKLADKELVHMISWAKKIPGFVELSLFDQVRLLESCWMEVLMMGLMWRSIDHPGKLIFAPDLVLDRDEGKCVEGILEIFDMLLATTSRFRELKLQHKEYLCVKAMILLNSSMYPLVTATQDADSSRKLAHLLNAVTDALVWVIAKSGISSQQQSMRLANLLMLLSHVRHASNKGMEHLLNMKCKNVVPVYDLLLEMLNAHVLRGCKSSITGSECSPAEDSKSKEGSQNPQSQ
Outline: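 ER-beta-UAS-bla HEK293T cells in 2% charcoal-stripped FBS medium treated with compound plus 1nM final 17-beta-estradiol for 16 hr at 37C. Beta-lactamase reporter read by FRET substrate fluorescence after 2 hours at room temperature.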

[2] = qHTS assay to identify small molecule agonists of the androgen receptor (AR) signaling pathway in the presence of an antagonist - cell viability counter screen (AID 1259379); also: nearly all actives have a fitted effect of over 25% in size; also: potency is read from the fitted curve at half-maximal effect
Outline: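 Cytotoxicity is assessed by CellTiter-Fluor in MDA-kb2 cells carrying an MMTV-driven luciferase reporter. Cells receive 3.0uM nilutamide plus compounds at 15 concentrations and incubate 16 hr at 37C without CO2 before fluorescence reading.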

[3] = qHTS assay to identify small molecule agonists of the estrogen receptor beta (ER-beta) signaling pathway - cell viability counter screen (AID 1259380); also: nearly all actives have a fitted effect of over 30% in size; also: potency is read from the fitted curve at half-maximal effect
Outline: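 Cytotoxicity is measured in parallel with the reporter screen: after 16 hr compound exposure at 37C and a 2 hr LiveBLAzer step, CellTiter-Glo is added to the same ER-beta-UAS-bla HEK293T wells and luminescence read after 30 min.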

[4] = qHTS assay to identify small molecule antagonists of the estrogen receptor beta (ER-beta) signaling pathway - cell viability counter screen (AID 1259382); also: nearly all actives have a fitted effect of over 55% in size; also: potency is read from the fitted curve at half-maximal effect
Outline: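 Cytotoxicity counter screen multiplexed with the beta-lactamase antagonist assay: GripTite HEK293T ER-beta-bla cells were treated 16 hr with test chemicals in the presence of 1nM 17-beta-estradiol, and viability was measured by CellTiter-Glo.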

[5] = target: Estrogen receptor (Homo sapiens) (UniProt P03372); test: qHTS assay to identify small molecule agonists of the estrogen receptor alpha (ER-alpha) signaling pathway in the presence of an antagonist (AID 1259383; calls by dose curve; also: nearly all actives have a fitted effect of over 15% in size; also: potency is read from the fitted curve at half-maximal effect; as to activation: top concentration of the series differs between compounds)
Sequence of Estrogen receptor (Homo sapiens) (P03372 whole entry, looked up): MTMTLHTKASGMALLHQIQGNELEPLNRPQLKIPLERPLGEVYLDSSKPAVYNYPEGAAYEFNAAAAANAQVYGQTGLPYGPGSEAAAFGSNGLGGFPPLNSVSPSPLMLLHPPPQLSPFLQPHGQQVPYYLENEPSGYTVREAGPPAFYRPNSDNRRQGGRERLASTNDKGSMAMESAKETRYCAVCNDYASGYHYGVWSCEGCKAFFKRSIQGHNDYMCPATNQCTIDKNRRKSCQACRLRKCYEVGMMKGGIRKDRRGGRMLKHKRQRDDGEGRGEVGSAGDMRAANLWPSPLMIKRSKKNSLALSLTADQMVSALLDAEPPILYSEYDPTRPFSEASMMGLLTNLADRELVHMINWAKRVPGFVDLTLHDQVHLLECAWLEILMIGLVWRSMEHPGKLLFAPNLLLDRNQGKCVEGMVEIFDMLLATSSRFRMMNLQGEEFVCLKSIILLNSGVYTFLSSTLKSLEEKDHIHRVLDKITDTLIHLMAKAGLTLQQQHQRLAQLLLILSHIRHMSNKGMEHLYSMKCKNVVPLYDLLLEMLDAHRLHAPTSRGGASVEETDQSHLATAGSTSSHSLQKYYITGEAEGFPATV
Outline: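 Agonist-mode confirmation in the presence of the ER antagonist ICI-182,780 at 10.0nM final. Breast-derived VM7Luc4E2 reporter cells were exposed to compounds for 22hr, and ERE-driven luciferase was quantified by luminescence.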

[6] = qHTS assay to identify small molecule agonists or antagonists of the thyroid stimulating hormone receptor (TSHR) signaling pathway - wild type cell line counter screen (AID 1259384; calls by dose curve)
Outline: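 Wild-type Hek293 cells, 800/well, 18 h at 37C, then compound with Ro20-1724 for 30 min RT. cAMP by HTRF (cAMP-d2/anti-cAMP cryptate), 1 h RT, fluorescence read. 15 concentrations, triplicates.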

[7] = target: Thyrotropin receptor (Homo sapiens) (UniProt P16473); test: qHTS assay to identify small molecule antagonists of the thyroid stimulating hormone receptor (TSHR) signaling pathway (AID 1259385; calls by dose curve; also: nearly all actives have a fitted effect of over 20% in size; also: potency is read from the fitted curve at half-maximal effect)
Sequence of Thyrotropin receptor (Homo sapiens) (P16473 whole entry, looked up): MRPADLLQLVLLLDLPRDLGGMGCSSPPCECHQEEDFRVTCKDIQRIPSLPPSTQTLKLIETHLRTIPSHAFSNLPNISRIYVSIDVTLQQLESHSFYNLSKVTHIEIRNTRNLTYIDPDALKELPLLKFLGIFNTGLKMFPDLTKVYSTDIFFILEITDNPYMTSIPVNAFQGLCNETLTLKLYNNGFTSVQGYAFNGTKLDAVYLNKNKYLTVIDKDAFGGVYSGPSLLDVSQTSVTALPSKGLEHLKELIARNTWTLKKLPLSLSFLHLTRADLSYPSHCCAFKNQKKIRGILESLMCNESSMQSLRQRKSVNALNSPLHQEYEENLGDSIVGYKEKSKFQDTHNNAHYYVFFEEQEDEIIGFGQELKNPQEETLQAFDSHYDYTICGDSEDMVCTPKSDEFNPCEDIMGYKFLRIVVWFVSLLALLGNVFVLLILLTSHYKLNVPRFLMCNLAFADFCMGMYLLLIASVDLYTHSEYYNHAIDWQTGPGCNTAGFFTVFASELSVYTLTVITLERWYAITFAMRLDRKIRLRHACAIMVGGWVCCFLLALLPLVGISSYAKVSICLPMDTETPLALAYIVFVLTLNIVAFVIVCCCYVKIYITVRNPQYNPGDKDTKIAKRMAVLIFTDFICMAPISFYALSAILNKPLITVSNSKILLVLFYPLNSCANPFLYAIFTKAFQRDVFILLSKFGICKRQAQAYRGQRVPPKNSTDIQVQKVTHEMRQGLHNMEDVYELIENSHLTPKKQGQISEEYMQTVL
Outline: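 TSHR-HEK293 cells (800/well) plated 18 h, then compounds with Ro20-1724 and TSH at 1.5 ng/mL final, 30 min at room temperature. cAMP quantified by HTRF (cAMP-d2/anti-cAMP-cryptate, 1 h); 15 concentrations in triplicate.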

[8] = qHTS assay to identify small molecule agonists of the progesterone receptor (PR) signaling pathway - cell viability counter screen (AID 1346799; calls by dose curve; also: nearly all actives have a fitted effect of over 45% in size; also: potency is read from the fitted curve at half-maximal effect)
Outline: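 Using the same plates as the PR reporter screen, HEK293T PR-UAS-bla cells received compounds for 16 hr at 37C and were then lysed with CellTiter-Glo; luminescence was read 30 min later at room temperature.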

[9] = target: Thyrotropin-releasing hormone receptor (Homo sapiens) (UniProt P34981); test: qHTS assay to identify small molecule antagonists of the thyrotropin-releasing hormone receptor (TRHR) signaling pathway (AID 1346877; active = well fitted inhibition curve with a large enough effect in the repeat runs, not every such curve was filed as active; also: series mostly up to about 51 µM)
Sequence of Thyrotropin-releasing hormone receptor (Homo sapiens) (P34981 whole entry, looked up): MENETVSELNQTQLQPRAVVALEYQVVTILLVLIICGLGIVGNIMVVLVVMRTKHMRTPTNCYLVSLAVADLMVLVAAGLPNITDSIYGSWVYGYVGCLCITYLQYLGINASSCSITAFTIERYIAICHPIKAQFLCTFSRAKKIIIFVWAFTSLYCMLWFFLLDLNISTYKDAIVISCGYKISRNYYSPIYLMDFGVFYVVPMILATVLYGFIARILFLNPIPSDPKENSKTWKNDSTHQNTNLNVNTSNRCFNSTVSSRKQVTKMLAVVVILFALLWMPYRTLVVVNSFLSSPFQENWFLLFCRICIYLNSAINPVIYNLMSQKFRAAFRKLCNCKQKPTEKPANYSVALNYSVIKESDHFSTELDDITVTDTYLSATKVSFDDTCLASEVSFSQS
Outline: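 Antagonism is measured as suppression of the calcium response to 1 nM TRH in TRHR-HEK293 cells that have been dye-loaded for 2 h at 37 °C after overnight plating. Each compound is tested at 15 concentrations in triplicate.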

[10] = target: Thyrotropin-releasing hormone receptor (Homo sapiens) (UniProt P34981); test: qHTS assay to identify small molecule agonists of the thyrotropin-releasing hormone receptor (TRHR) signaling pathway (AID 1346891; calls by dose curve;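 also: HEK293 cells expressing TRHR with calcium dye readout; series mostly up to about 58 µM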)
Outline: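 Overnight-plated (18 h, 37 °C, 5% CO2) TRHR-Hek293 cells; 2 h calcium dye at 37 °C; compound in DMSO; 3-min kinetic fluorescence read.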

[11] = qHTS assay to identify small molecule agonists of the estrogen receptor alpha (ER-alpha) signaling pathway in the presence of an antagonist - cell viability counter screen (AID 1259386);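 also: series mostly up to about 92 µM; cells exposed to compounds for 22 h at 37 °C before the viability read; nearly all actives have a fitted effect of over 30% in size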
Outline: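 Cytotoxicity was measured in parallel with the ERE-luciferase agonist screen, in the same wells. The cells were VM7Luc4E2, which endogenously express ER-alpha, and treatment was with compounds plus 10.0nM ICI-182,780 for 22hr.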

[12] = target: Progesterone receptor (Homo sapiens) (UniProt P06401); test: qHTS assay to identify small molecule agonists of the progesterone receptor (PR) signaling pathway (AID 1346784; calls by dose curve; also: nearly all actives have a fitted effect of over 30% in size)
Sequence of Progesterone receptor (Homo sapiens) (P06401 whole entry, looked up): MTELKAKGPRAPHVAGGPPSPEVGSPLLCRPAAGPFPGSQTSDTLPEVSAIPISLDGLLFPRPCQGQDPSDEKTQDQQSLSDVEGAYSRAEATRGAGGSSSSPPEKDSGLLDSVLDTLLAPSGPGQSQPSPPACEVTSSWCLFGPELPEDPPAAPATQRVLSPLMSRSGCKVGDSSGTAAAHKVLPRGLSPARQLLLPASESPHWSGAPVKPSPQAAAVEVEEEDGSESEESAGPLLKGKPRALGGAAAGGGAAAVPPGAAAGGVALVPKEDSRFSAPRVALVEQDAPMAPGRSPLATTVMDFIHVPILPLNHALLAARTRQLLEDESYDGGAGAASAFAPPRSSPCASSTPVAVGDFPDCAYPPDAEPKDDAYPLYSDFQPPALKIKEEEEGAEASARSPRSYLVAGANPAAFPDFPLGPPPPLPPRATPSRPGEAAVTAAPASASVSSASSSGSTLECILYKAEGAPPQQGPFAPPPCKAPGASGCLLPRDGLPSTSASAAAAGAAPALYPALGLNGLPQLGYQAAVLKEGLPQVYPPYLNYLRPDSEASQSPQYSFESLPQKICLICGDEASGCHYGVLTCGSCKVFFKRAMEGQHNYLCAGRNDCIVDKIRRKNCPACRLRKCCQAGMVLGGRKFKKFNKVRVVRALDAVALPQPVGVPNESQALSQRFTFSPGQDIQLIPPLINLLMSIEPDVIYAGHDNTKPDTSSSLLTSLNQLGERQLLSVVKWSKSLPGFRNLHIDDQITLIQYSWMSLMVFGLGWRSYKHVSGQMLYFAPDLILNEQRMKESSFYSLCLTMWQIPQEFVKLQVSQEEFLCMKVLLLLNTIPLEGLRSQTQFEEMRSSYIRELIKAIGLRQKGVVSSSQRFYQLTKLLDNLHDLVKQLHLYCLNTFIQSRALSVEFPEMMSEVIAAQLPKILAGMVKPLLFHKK
Outline: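 Seed PR-UAS-bla HEK 293T cells (2% charcoal-stripped FBS), incubate 6 hr at 37C; add compounds in DMSO, 16 hr at 37C; add LiveBLAzer B/G substrate, 2 hr RT; read fluorescence intensity.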

[13] = target: Progesterone receptor (Homo sapiens) (UniProt P06401); test: qHTS assay to identify small molecule antagonists of the progesterone receptor (PR) signaling pathway (AID 1346795; active = well fitted inhibition curve with a large enough effect in the signal ratio in the repeat runs, not every such curve was filed as active; the % refers to the signal ratio; also: potency is read from the fitted curve at half-maximal effect)
Outline: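 Screening used a GripTite HEK293T line with PR-responsive UAS-beta-lactamase. Cells were challenged with compound in the presence of 1 nM R5020 final for 16 hr at 37C; B/G FRET substrate, 2 hr room temperature, fluorescence.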

[14] = qHTS assay to identify small molecule antagonists of the TGF-beta/Smad signaling pathway - cell viability counter screen (AID 1346824); also: nearly all actives have a fitted effect of over 50% in size
Outline: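 SBE-bla HEK 293T cells, incubated overnight, then compound plus 0.25 ng/mL TGF-beta1 (stock added) for 5 hr at 37 C. Viability was read in the same wells by CellTiter-Glo luminescence after 30 min at room temperature.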

[15] = qHTS assay to identify small molecule agonists of the TGF-beta/Smad signaling pathway - cell viability counter screen (AID 1346829); also: top concentration of the series differs between compounds; nearly all actives have a fitted effect of over 45% in size
Outline: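 Tox21 qHTS format: SBE-bla HEK 293T cells treated with DMSO-dissolved compounds for 5 hr; CellTiter-Glo luminescence after 30 min at room temperature.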

[16] = qHTS assay to identify small molecule agonists of the TGF-beta/Smad signaling pathway (AID 1346859; active = well fitted activation curve with a large enough effect in the signal ratio in the repeat runs, not every such curve was filed as active; the % refers to the signal ratio; also: series mostly up to about 77 µM)
Outline: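 Beta-lactamase reporter activity downstream of Smad binding elements was measured in stably transfected HEK 293T cells; compounds were incubated for 5 hr, substrate for 2 hr at room temperature.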

[17] = Human pregnane X receptor (PXR) small molecule agonists, qHTS cell viability counter screen (AID 1346977); also: nearly all actives have a fitted effect of over 50% in size; also: potency is read from the fitted curve at half-maximal effect
Outline: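 After a 5hr pre-incubation, PXR-Luc HepG2 cells received compounds plus positive control in DMSO and were kept 24hr at 37C. Cell viability was quantified by fluorescence from CellTiter-Fluor added for the final hour.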

[18] = Caspase-3/7 induction in HepG2 cells by small molecules, qHTS assay (AID 1346978); also: nearly all actives have a fitted effect of over 15% in size
Outline: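 Wild-type HepG2 cells, 2,000/well, settled 5 hr at 37 C and 5% CO2, then compound-treated for 17 hr; caspase-3/7 activity read by luminescent Caspase-Glo 3/7 after 30 min at room temperature.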

[19] = qHTS assay to identify small molecule antagonists of the progesterone receptor (PR) signaling pathway - cell viability counter screen (AID 1346798); also: series mostly up to about 92 µM; nearly all actives have a fitted effect of over 50% in size
Outline: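 Measures cytotoxicity in parallel with the PR antagonist reporter read: HEK293T PR-UAS-bla cells get compound and R5020 for 16 hr, and remaining viable cells are quantified by CellTiter-Glo luminescence.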

SMILES	Potency [1]	Potency [2]	Potency [3]	Potency [4]	Potency [5]	outcome [6]	Potency [7]	Potency [8]	Potency [9]	Potency [10]	Potency [11]	Potency [12]	Potency [13]	Potency [14]	Potency [15]	outcome [16]	Potency [17]	Potency [18]	Potency [19]
CC1CCC(C(C)C)C(OC(=O)c2ccccc2N)C1 (stereo not drawn)	8.51 µM (active)	inactive	30.2 µM (active)	60.3 µM (active)	inactive	inactive	60.3 µM (active)	53.7 µM (active)	inactive	inactive	–	–	–	–	–	–	–	–	–
CCOP(=S)(OCC)OC(Cl)C(Cl)(Cl)Cl (stereo not drawn)	inactive	inactive	inactive	inactive	–	inactive	–	inactive	–	–	inactive	inactive	inactive	inactive	inactive	inactive	inactive	inactive	–
COC(=O)N(C(=O)N1COC2(C(=O)OC)Cc3cc(Cl)ccc3C2=N1)c1ccc(OC(F)(F)F)cc1 (stereo not drawn)	inactive	inactive	inactive	inactive	inactive	inactive	inactive	inactive	–	–	inactive	inactive	29.8 µM (active)	inactive	inactive	inactive	inactive	inactive	inactive
Nc1ccccc1C(=O)OC/C=C/c1ccccc1	48.7 µM (active)	inactive	21.7 µM (active)	inactive	12.2 µM (active)	inactive	inactive	inactive	inactive	inactive	inactive	–	27.4 µM (active)	inactive	inactive	inactive	inactive	inactive	inactive
ClC(Cl)=C(Cl)Cl	inactive	inactive	inactive	–	–	inactive	inactive	inactive	inactive	inactive	inactive	–	inactive	inactive	inactive	inactive	inactive	inactive	inactive
N#Cc1ccccc1N	inactive	inactive	inactive	inactive	inactive	inactive	inactive	inactive	inactive	inactive	inactive	–	–	inactive	inactive	inactive	inactive	inactive	inactive
O=CC(Br)(Br)Br	inactive	30.5 µM (active)	21.6 µM (active)	–	inactive	–	–	inactive	–	–	–	inactive	inactive	–	–	–	43.1 µM (active)	inactive	inactive
N#CCc1ccc(Cl)cc1	inactive	inactive	inactive	inactive	inactive	–	–	inactive	inactive	inactive	inactive	inactive	inactive	inactive	inactive	–	inactive	inactive	inactive
